Reference: PubChem BioAssay (NCATS)
Records with an inconclusive call do not appear. Activity calls are given as the source filed them. The call rests on the fitted dose curve; in most records, active means well fitted curve in the direction sought with a large enough effect; inconclusive means small, poorly fitted or top-dose-only effect, or another doubt; inactive means no such curve, though single readings can be large; an effect the other way counts as inactive or inconclusive.

Assays:
Tov-21-G = experiment: Primary qHTS to identify gynecologic anti-cancer compounds using libraries of approved drugs and bioactive compounds (AID 1345084); conditions: Gynecologic cancer cell panel viability, ATPlite luminescence, 48 h; series mostly up to 57.5 µM; further: nearly all actives have a fitted effect of over 55% in size
Summary of the method: (§1)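 Cytotoxicity screen measuring ATP content by luciferase luminescence. Each compound is applied at five concentrations for 48 h at 37 C with 5% CO2.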

Tov112D = experiment: as above; conditions: Gynecologic cancer cell panel viability, ATPlite luminescence, 48 h; series mostly up to 57.5 µM
Summary of the method: as §1

[1] = Drug repurposing screens with cells derived from glioblastoma tumor samples (AID 1345199); conditions: GBM patient neurospheres viability, ATP luminescence, 48 h; further: nearly all actives have a fitted effect of over 40% in size; further: potency means the concentration at half of the fitted maximal effect
Summary of the method: (§2)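 Four patient lines of CD133+ GBM neurospheres were screened at several concentrations; hits were retested in those lines plus three slower-growing GBM lines, using 48-hour treatment and ATP-based viability.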

astro = experiment: as above; conditions: viability, ATP luminescence, 48 h; series mostly up to 45.9 µM
Summary of the method: as §2

[2] = at 45.9 µM (top of the series), tumour line B
[3] = at 45.9 µM (top of the series), tumour line D
[4] = at 46 µM (top of the series), tumour line A
[5] = at 46.1 µM (top of the series), tumour line C
[6] = at 20 µM (top of the series), tumour line C
[7] = at 21.2 µM (top of the series), tumour line B
[8] = at 21.2 µM (top of the series), tumour line D
[9] = at 21.3 µM (top of the series), tumour line A
On the % scale 0 is the no-effect control and ±100 the full control effect.

O=C(O)CCC(=O)O
inactive: outcome (Tov-21-G) | outcome (Tov112D) | activity, negative = cell killing [1, 2] -11.8% | activity, negative = cell killing [1, 3] -1.31% | activity, negative = cell killing [1, 4] -19% | activity, negative = cell killing [1, 5] 36.7% | outcome (astro)

Nc1ncnc2c1ncn2[C@@H]1O[C@H](COP(=O)(O)O)[C@@H](O)[C@H]1O
inactive: outcome (Tov-21-G) | outcome (Tov112D) | activity, negative = cell killing [1, 2] 4.49% | activity, negative = cell killing [1, 3] 20.2% | activity, negative = cell killing [1, 4] -19.3% | activity, negative = cell killing [1, 5] -13.6% | outcome (astro)

NC(=O)NS(=O)(=O)c1ccc(N)cc1
inactive: outcome (Tov-21-G) | outcome (Tov112D) | activity, negative = cell killing [1, 2] -9.53% | activity, negative = cell killing [1, 3] 9.92% | activity, negative = cell killing [1, 4] -3.84% | activity, negative = cell killing [1, 5] 3.57% | outcome (astro)

C=CCSCC1Nc2cc(Cl)c(S(N)(=O)=O)cc2S(=O)(=O)N1 (centres undefined)
inactive: outcome (Tov-21-G) | outcome (Tov112D) | activity, negative = cell killing [1, 2] -4.84% | activity, negative = cell killing [1, 3] -16.7% | activity, negative = cell killing [1, 4] -17.1% | activity, negative = cell killing [1, 5] -16.4% | outcome (astro)

N[C@@H](Cc1ccc(O)cc1)C(=O)O
inactive: activity change, negative = cytotoxicity (Tov-21-G) 5.15% [at 11.6 µM] | activity change, negative = cytotoxicity (Tov112D) 8.21% [at 11.6 µM] | activity, negative = cell killing [1, 2] -2.51% | activity, negative = cell killing [1, 3] -14.6% | activity, negative = cell killing [1, 4] -11% | activity, negative = cell killing [1, 5] 37.9% | outcome (astro)

CC(C)CCCC(C)CCCC(C)CCCCC(C)CCCC(C)CCCC(C)C (centres undefined)
inactive: outcome (Tov-21-G) | outcome (Tov112D) | activity, negative = cell killing [1, 2] 2.81% | activity, negative = cell killing [1, 3] 2.23% | activity, negative = cell killing [1, 4] -12.7% | activity, negative = cell killing [1, 5] 8.73%

CC(=O)OC[C@H]1O[C@@](COC(C)=O)(O[C@H]2O[C@H](COC(C)=O)[C@@H](OC(C)=O)[C@H](OC(C)=O)[C@H]2OC(C)=O)[C@@H](OC(C)=O)[C@@H]1OC(C)=O
inactive: outcome (Tov-21-G) | outcome (Tov112D) | activity, negative = cell killing [1, 2] -8.85% | activity, negative = cell killing [1, 3] -9.16% | activity, negative = cell killing [1, 4] -28.7% | activity, negative = cell killing [1, 5] 2.01% | outcome (astro)

COc1cc(O)cc(O)c1
inactive: outcome (Tov-21-G) | outcome (Tov112D) | activity, negative = cell killing [1, 2] -0.182% | activity, negative = cell killing [1, 3] -4.84% | activity, negative = cell killing [1, 4] -38.5% | activity, negative = cell killing [1, 5] -3.31%

NS(=O)(=O)c1ccc(C(=O)O)cc1
inactive: outcome (Tov-21-G) | outcome (Tov112D) | activity, negative = cell killing [1, 2] -5.24% | activity, negative = cell killing [1, 3] 4.61% | activity, negative = cell killing [1, 4] -19% | activity, negative = cell killing [1, 5] -15.2% | outcome (astro)

CCOc1cc(NC(C)=O)ccc1C(=O)OC
inactive: outcome (Tov-21-G) | outcome (Tov112D) | activity, negative = cell killing [1, 2] -7.75% | activity, negative = cell killing [1, 3] -29.2% | activity, negative = cell killing [1, 4] -29.3% | activity, negative = cell killing [1, 5] 2.82% | outcome (astro)

CC(CSC(=O)c1ccccc1)C(=O)N1C[C@@H](Sc2ccccc2)C[C@H]1C(=O)O (some centres undefined)
inactive: outcome (Tov-21-G) | outcome (Tov112D) | activity, negative = cell killing [1, 2] -5.59% | activity, negative = cell killing [1, 3] 5.1% | activity, negative = cell killing [1, 4] -20.1% | activity, negative = cell killing [1, 5] -14.7% | outcome (astro)

Cc1ncc(CO)c(CN)c1O
inactive: outcome (Tov-21-G) | outcome (Tov112D) | activity, negative = cell killing [1, 2] 0.478% | activity, negative = cell killing [1, 3] 6.58% | activity, negative = cell killing [1, 4] -23.9% | activity, negative = cell killing [1, 5] -87%

O=C(O)COC(=O)Cc1ccccc1Nc1c(Cl)cccc1Cl
inactive: outcome (Tov-21-G) | outcome (Tov112D) | activity, negative = cell killing [1, 6] -2.19% | activity, negative = cell killing [1, 7] -12.4% | activity, negative = cell killing [1, 8] -4.64% | activity, negative = cell killing [1, 9] -12.9% | outcome (astro)

NC(N)=NS(=O)(=O)c1ccc(N)cc1
inactive: outcome (Tov-21-G) | outcome (Tov112D) | activity, negative = cell killing [1, 6] 3.63% | activity, negative = cell killing [1, 7] -6.02% | activity, negative = cell killing [1, 8] 9.81% | activity, negative = cell killing [1, 9] 6.37% | outcome (astro)

CCOC(=O)c1cccnc1
inactive: outcome (Tov-21-G) | outcome (Tov112D) | activity, negative = cell killing [1, 2] -7.07% | activity, negative = cell killing [1, 3] -8.05% | activity, negative = cell killing [1, 4] -24.1% | activity, negative = cell killing [1, 5] 22.3% | outcome (astro)

CCN(CC)S(=O)(=O)c1ccc(C(=O)O)cc1
inactive: outcome (Tov-21-G) | outcome (Tov112D) | activity, negative = cell killing [1, 2] -12.2% | activity, negative = cell killing [1, 3] -3.35% | activity, negative = cell killing [1, 4] -16.8% | activity, negative = cell killing [1, 5] -15.2% | outcome (astro)

CCOC(N)=O
inactive: outcome (Tov-21-G) | outcome (Tov112D) | activity, negative = cell killing [1, 2] -14.9% | activity, negative = cell killing [1, 3] 19.2% | activity, negative = cell killing [1, 4] -11.2% | activity, negative = cell killing [1, 5] -16.1% | outcome (astro)

CNCc1ccccc1
inactive: outcome (Tov-21-G) | outcome (Tov112D) | activity, negative = cell killing [1, 2] -13% | activity, negative = cell killing [1, 3] -15.9% | activity, negative = cell killing [1, 4] -19.4% | activity, negative = cell killing [1, 5] -9.99% | outcome (astro)

O=C(O)c1ccc[n+]([O-])c1
inactive: outcome (Tov-21-G) | outcome (Tov112D) | activity, negative = cell killing [1, 2] -13.5% | activity, negative = cell killing [1, 3] 12.2% | activity, negative = cell killing [1, 4] -25.2% | activity, negative = cell killing [1, 5] -21.7% | outcome (astro)

CC(=O)Oc1cccc(C)c1
inactive: outcome (Tov-21-G) | outcome (Tov112D) | activity, negative = cell killing [1, 2] -2.63% | activity, negative = cell killing [1, 3] -6.87% | activity, negative = cell killing [1, 4] -17.9% | activity, negative = cell killing [1, 5] -0.258% | outcome (astro)

CC[C@]12CCCN3CCc4c(n(c5ccccc45)[C@@](O)(C(=O)OC)C1)[C@@H]32
inactive: outcome (Tov-21-G) | outcome (Tov112D) | activity, negative = cell killing [1, 2] -12.1% | activity, negative = cell killing [1, 3] 5.83% | activity, negative = cell killing [1, 5] -21.5% | outcome (astro)
active: Potency ([1]; tumour line A) 17.8 µM
